In PubChem BioAssay (NCATS):
Records with an inconclusive call do not appear. Calls of active or inactive are those of the source. Unless noted, the call rests on the fitted dose curve; in most records, active means well fitted curve in the direction sought with a large enough effect; inconclusive means small, poorly fitted or top-dose-only effect, or another doubt; inactive means no such curve, though single readings can be large; an effect the other way counts as inactive or inconclusive.

Columns and labels:
[1] = target: Estrogen receptor (Homo sapiens) (UniProt P03372); test: qHTS assay for small molecule agonists of estrogen receptor alpha signaling (AID 588514; calls by dose curve;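 further: 0% = vehicle only and 100% = reference agonist; nearly all actives have a fitted effect of over 70% in size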)
How it was run: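 ER-alpha-UAS-bla GripTite HEK293 cells, 5000/well in 2% charcoal/dextran-stripped FBS medium, treated with compound titrations 18 h at 37 C. CCF4 beta-lactamase read by fluorescence after 2 h RT; normalised to 20 nM 17-beta-estradiol (100%) and DMSO (0%), Hill fit for EC50 and efficacy.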

[2] = target: Glucocorticoid receptor (Homo sapiens) (UniProt P04150); test: qHTS assay for small molecule agonists of glucocorticoid receptor signaling (AID 588532; active means well fitted curve in the direction sought with a large enough effect in the signal ratio, with a control signal flat; the % refers to the signal ratio;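 further: 100% = dexamethasone at 0.1 µM and 0% = DMSO only wells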); details: HeLa MMTV-bla, beta-lactamase ratio, agonist, 18 h; stronger effect = higher value; percent of dexamethasone control, DMSO zero
How it was run: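 Using MMTV-bla HeLa cells in medium with 1% stripped FBS and 25 mM HEPES, compounds were titrated and incubated overnight-length (18 h). Beta-lactamase cleavage of CCF4 was quantified by dual-emission fluorescence.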

[3] = target: Glucocorticoid receptor (Homo sapiens) (UniProt P04150); test: qHTS assay for small molecule antagonists of glucocorticoid receptor signaling (AID 588533; active means well fitted inhibition curve with a large enough effect in the signal ratio, with a control signal flat, not every such curve was filed as active; the % refers to the signal ratio;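 further: cells stimulated with 2 nM dexamethasone as agonist; on the % scale 0 is the no-effect control and ±100 the full control effect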)
How it was run: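 Antagonist-mode qHTS: compound titrations added to GRE-bla HeLa cells, then dexamethasone 2 nM final; 18 h, 37 C. CCF4 FRET fluorescence normalized to dexamethasone and DMSO; IC50 from Hill fit.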

[4] = qHTS assay for small molecule antagonists of peroxisome proliferator-activated receptor delta signaling (AID 588535); details: HEK293T PPARd-UAS-bla, beta-lactamase FRET ratio, 18 h; 460 nm channel;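 further: cells co-treated with a PPAR-delta agonist as stimulator during compound exposure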
How it was run: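 HEK293T PPAR-delta-UAS-bla cells, 4000/well, 2% charcoal/dextran FBS; 5 h 37 C; cpd titration; 18 h 37 C; CCF4 2 h RT; FI 460/530 nm; Hill fit → IC50, efficacy.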

[5] = target: Peroxisome proliferator-activated receptor gamma (Homo sapiens) (UniProt P37231); test: qHTS assay for small molecule agonists of peroxisome proliferator-activated receptor gamma signaling (AID 588536; active means well fitted curve in the direction sought with a large enough effect in the signal ratio, with a control signal flat, not every such curve was filed as active; the % refers to the signal ratio;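 further: 0% = DMSO basal wells and 100% = rosiglitazone at 2 µM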)
How it was run: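 Test agents, titrated, stimulated HEK293 UAS-bla cells overnight (16 h, 37 C). Substrate CCF4 was then added for two hours at room temperature before fluorescence reading.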

[6] = target: Vitamin D3 receptor (Homo sapiens) (UniProt P11473); test: qHTS assay for small molecule agonists of vitamin D receptor signaling (AID 588543; calls by dose curve;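 further: 0% = DMSO basal and 100% = reference agonist control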)
How it was run: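 qHTS in agonist mode: compound titrations stimulate a VDR-driven β-lactamase reporter in HEK293T cells over 16 h at 37 °C. Response normalized to 50 nM 1α,25-dihydroxyvitamin D3 = 100%, DMSO = 0%; Hill fitting gives EC50 and maximal response.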

[7] = target: Thyroid hormone receptor beta (Homo sapiens) (UniProt P10828); test: qHTS assay for small molecule agonists of thyroid hormone receptor beta signaling (AID 588545; calls by dose curve;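 further: 0% = DMSO only and 100% = 10 nM T3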)
How it was run: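 Compounds were tested as agonists in TR-UAS-bla-GripTite HEK 293 cells. After 18 hrs at 37 C, CCF4 substrate was added and fluorescence read after 2 hrs at room temperature.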

[8] = qHTS assay for small molecule antagonists of retinoid X receptor alpha signaling (AID 588546; active means well fitted inhibition curve with a large enough effect in the signal ratio, with a control signal flat, not every such curve was filed as active; the % refers to the signal ratio;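 further: cells stimulated with 9-cis-retinoic acid as agonist; on the % scale 0 is the no-effect control and ±100 the full control effect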); details: HEK293T RXRa-UAS-bla, beta-lactamase ratio, antagonist mode; measured here: W530 green channel, cytotoxicity proxy
How it was run: (§1)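 Beta-lactamase reporter inhibition, read as CCF4 fluorescence ratio (ex 405, em 460/530 nm) after 2 h at RT. HEK293T UAS-bla cells, 2500/well, were stimulated with 9-cis-RA at 500 or 100 nM final alongside test compound for 18 h at 37 C.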

[9] = target: Retinoic acid receptor RXR-alpha (Homo sapiens) (UniProt P19793); test: as above; details: HEK293T RXRa-UAS-bla, beta-lactamase ratio, antagonist mode
How it was run: as §1

[10] = target: Thyroid hormone receptor beta (Homo sapiens) (UniProt P10828); test: qHTS assay for small molecule antagonists of thyroid hormone receptor beta signaling (AID 588547; active means well fitted inhibition curve with a large enough effect in the signal ratio, with a control signal flat, not every such curve was filed as active; the % refers to the signal ratio;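 further: cells stimulated with 0.4 nM T3 agonist during compound exposure; series mostly up to about 77 µM; on the % scale 0 is the no-effect control and ±100 the full control effect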); details: TR-UAS-bla HEK293, beta-lactamase ratio, antagonist mode, 18 h
How it was run: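 Inhibition of T3-driven (0.4nM final) beta-lactamase reporter activity was measured over 0.59 nM to 92 uM compound after 18 h at 37 C. The cells were GripTite HEK293 TR-UAS-bla in charcoal/dextran-stripped serum, with CCF4 ratio read-out and IC50 from Hill fits.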

[11] = qHTS assay for small molecule agonists of the antioxidant response element (ARE) signaling pathway measured by Nrf2-dependant transcriptional activity (AID 720636; active means well fitted curve in the direction sought with a large enough effect in the repeat runs; an effect the other way counts as inactive or inconclusive; further: % of control where 0% means no effect)
How it was run: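 Quantitative HTS format in HepG2 cells stably expressing an ARE-luciferase reporter; 16 hr compound treatment at 37 C, luciferase signal detected with ONE-Glo.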

[12] = qHTS assay for small molecule agonists of the antioxidant response element (ARE) signaling pathway measured by Nrf2-dependant transcriptional activity - cell viability counter screen (AID 720653; active means well fitted curve in the direction sought with a large enough effect in the repeat runs; an effect the other way counts as inactive or inconclusive; further: on the % scale 0 is the no-effect control and ±100 the full control effect); details: ARE-bla HepG2 viability, CellTiter-Glo ATP luminescence, 16 h; max response: stronger effect = lower value
How it was run: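 Cytotoxicity counter screen: intracellular ATP quantified by CellTiter-Glo luminescence in the same ARE-bla HepG2 plates, after 16 h compound exposure and a 2 h beta-lactamase substrate step.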

[13] = qHTS assay for cell viability of HEK293 cells (AID 743288); details: ATP luminescence (CellTiter-Glo), 18 h; max response: stronger effect = lower value; further: on the % scale 0 is the no-effect control and ±100 the full control effect; nearly all actives have a fitted effect of over 50% in size
How it was run: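 The Tox21 protocol used parental HEK293 cells treated for 18 h at 37 C with compounds delivered by pintool; ATP-coupled luminescence after 30 min at room temperature gave viability.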

[14] = qHTS assay for cell viability of the p53RE-bla HCT-116 cell line (AID 743292); further: on the % scale 0 is the no-effect control and ±100 the full control effect; nearly all actives have a fitted effect of over 55% in size
How it was run: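 Viability of compound-treated p53RE-bla HCT-116 cells is taken from ATP-dependent luciferase luminescence. Treatment lasts 16 h at 37 C after a 5 h settling period; detection follows 30 min at room temperature.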

[15] = target: Nuclear receptor subfamily 1 group I member 2 (Rattus norvegicus) (UniProt Q9R1A7); test: qHTS assay for small molecule activators of the rat pregnane X receptor (rPXR) signaling pathway (AID 651751; call rule not given here; further: 0% is about no effect); details: rPXR reporter cells, luciferase (One-Glo), 24 h
[16] = qHTS assay for small molecule activators of the human pregnane X receptor (PXR) signaling pathway (AID 720659; call rule not given here; further: 0% is about no effect)
[17] = qHTS assay for small molecule agonists of retinoid X receptor alpha signaling (AID 588544; calls by dose curve;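 on activation: 0% = DMSO basal wells and 100% = reference agonist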); details: HEK293T RXRa-UAS-bla, beta-lactamase reporter, 18 h; 530 nm emission
[18] = target: Retinoic acid receptor RXR-alpha (Homo sapiens) (UniProt P19793); test: as above
[19] = qHTS assay for environmental chemicals that activate the Aryl hydrocarbon Receptor (AhR) signaling pathway (AID 651777); details: 1A2-DRE human hepatoma cells, luciferase, 24 h; activation: stronger effect = higher value; further: % of control where 0% means no effect; nearly all actives have a fitted effect of over 15% in size
How it was run: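 Quantitative HTS in stably transfected human liver-derived cells whose luciferase gene sits downstream of the CYP1A2 promoter and dioxin response element. After 24 hr exposure at 37 C, One-Glo luminescence was measured.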

[20] = target: Peroxisome proliferator-activated receptor alpha (Homo sapiens) (UniProt Q07869); test: qHTS assay for small molecule agonists of the peroxisome proliferator-activated receptor alpha (PPARalpha) signaling pathway (AID 651778); details: PathHunter PPARalpha complementation, chemiluminescence, 6 h; max response: stronger effect = higher value; further: % of control where 0% means no effect
How it was run: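 Chemiluminescence from complemented enzyme reported PPARalpha activation in cells after 6 hr of compound treatment at 37 C. The detection reagent was incubated for 60 min at room temperature, and compounds were scored as agonists.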

Sequence of Peroxisome proliferator-activated receptor alpha (Homo sapiens) (Q07869 whole entry, looked up): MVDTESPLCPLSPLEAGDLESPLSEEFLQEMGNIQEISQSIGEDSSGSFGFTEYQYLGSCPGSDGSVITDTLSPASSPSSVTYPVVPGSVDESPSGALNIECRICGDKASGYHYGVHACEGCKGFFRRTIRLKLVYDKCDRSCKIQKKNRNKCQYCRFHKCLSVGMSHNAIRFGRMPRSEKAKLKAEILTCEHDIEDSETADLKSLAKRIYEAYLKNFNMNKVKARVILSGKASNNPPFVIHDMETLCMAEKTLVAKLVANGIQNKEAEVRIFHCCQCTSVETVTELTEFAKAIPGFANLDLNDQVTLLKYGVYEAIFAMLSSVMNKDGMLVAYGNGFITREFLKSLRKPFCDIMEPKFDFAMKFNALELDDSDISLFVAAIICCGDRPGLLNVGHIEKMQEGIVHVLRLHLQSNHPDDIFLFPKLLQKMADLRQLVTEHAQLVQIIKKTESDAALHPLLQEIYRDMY
Sequence of Nuclear receptor subfamily 1 group I member 2 (Rattus norvegicus) (Q9R1A7 whole entry, looked up): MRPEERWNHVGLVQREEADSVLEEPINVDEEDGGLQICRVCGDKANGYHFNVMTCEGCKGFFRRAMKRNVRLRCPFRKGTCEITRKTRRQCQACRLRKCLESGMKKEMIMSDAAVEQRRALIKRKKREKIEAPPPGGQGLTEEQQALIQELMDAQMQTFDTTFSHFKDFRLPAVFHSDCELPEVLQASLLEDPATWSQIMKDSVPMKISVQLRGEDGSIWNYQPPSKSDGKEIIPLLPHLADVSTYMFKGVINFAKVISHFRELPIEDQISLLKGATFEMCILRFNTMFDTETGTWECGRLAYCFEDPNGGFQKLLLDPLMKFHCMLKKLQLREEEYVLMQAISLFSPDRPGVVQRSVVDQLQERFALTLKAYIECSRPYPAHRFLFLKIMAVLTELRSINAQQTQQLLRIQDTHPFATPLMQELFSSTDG
Sequence of Thyroid hormone receptor beta (Homo sapiens) (P10828 whole entry, looked up): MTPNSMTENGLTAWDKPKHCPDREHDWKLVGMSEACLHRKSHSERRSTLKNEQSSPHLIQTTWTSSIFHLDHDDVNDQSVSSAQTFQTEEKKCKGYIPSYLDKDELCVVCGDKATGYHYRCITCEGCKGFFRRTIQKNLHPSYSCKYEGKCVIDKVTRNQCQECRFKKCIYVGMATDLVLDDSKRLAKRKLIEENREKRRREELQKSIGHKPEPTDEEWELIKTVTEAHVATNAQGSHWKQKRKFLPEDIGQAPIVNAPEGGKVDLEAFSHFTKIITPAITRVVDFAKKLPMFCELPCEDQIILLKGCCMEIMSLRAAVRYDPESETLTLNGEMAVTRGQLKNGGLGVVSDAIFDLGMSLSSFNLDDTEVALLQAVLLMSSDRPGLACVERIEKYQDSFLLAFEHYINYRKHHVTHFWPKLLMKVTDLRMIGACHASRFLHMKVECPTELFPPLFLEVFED
Sequence of Glucocorticoid receptor (Homo sapiens) (P04150 whole entry, looked up): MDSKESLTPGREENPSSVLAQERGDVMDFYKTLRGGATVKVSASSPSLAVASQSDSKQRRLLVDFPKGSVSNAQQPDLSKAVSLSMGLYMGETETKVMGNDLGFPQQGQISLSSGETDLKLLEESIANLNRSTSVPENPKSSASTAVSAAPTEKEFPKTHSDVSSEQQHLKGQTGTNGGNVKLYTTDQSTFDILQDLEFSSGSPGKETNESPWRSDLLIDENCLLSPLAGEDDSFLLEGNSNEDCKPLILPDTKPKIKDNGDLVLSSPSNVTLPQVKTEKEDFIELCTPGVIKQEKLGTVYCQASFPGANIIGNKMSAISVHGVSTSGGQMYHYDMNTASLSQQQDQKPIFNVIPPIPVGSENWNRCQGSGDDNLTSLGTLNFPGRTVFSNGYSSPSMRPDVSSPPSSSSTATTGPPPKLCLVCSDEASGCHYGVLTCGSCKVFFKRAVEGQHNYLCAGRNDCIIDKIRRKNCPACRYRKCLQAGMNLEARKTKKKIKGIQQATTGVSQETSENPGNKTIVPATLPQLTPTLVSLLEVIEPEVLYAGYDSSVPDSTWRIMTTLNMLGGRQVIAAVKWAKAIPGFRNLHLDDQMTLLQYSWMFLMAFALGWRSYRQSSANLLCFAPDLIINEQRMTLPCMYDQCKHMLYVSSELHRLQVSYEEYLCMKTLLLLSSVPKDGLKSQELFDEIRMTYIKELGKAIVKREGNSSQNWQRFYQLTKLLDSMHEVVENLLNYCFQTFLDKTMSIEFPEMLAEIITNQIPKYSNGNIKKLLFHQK
Sequence of Retinoic acid receptor RXR-alpha (Homo sapiens) (P19793 whole entry, looked up): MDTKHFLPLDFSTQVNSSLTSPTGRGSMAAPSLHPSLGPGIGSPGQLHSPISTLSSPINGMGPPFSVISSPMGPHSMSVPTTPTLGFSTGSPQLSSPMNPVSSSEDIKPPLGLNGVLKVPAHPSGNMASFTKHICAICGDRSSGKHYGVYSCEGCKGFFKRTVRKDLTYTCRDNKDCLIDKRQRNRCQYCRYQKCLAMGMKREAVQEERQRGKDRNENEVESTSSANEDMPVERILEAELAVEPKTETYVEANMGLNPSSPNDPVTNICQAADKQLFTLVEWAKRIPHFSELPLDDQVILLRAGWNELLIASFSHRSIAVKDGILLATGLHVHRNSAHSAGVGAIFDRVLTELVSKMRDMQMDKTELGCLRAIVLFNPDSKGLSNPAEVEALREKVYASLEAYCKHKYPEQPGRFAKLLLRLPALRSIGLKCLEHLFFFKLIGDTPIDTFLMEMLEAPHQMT
Sequence of Vitamin D3 receptor (Homo sapiens) (P11473 whole entry, looked up): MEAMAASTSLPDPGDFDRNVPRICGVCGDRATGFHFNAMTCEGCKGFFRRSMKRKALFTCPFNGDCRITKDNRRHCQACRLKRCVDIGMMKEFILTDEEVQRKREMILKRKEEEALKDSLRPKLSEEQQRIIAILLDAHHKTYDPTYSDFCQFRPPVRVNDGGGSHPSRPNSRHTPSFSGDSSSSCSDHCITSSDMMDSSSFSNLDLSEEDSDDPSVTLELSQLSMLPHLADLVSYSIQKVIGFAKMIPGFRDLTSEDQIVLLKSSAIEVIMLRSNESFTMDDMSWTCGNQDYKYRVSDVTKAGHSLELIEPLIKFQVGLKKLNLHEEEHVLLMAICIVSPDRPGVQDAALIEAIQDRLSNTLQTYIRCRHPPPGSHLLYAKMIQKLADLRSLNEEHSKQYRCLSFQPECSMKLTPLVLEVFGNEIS
Sequence of Estrogen receptor (Homo sapiens) (P03372 whole entry, looked up): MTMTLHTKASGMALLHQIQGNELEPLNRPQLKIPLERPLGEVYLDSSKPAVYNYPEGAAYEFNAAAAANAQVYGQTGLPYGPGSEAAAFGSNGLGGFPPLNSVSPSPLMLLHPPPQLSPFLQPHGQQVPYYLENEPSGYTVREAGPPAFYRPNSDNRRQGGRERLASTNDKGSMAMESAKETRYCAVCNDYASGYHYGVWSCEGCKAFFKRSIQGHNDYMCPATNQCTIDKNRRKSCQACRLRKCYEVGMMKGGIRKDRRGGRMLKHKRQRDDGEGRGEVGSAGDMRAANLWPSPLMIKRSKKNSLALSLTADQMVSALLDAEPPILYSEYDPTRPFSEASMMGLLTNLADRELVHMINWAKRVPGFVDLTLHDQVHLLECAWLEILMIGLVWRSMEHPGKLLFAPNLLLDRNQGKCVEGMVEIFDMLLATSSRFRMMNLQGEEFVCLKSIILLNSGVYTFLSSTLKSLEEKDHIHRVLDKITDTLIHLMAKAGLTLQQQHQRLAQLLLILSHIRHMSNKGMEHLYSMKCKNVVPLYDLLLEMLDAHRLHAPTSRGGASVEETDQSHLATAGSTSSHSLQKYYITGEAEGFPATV
Sequence of Peroxisome proliferator-activated receptor gamma (Homo sapiens) (P37231 whole entry, looked up): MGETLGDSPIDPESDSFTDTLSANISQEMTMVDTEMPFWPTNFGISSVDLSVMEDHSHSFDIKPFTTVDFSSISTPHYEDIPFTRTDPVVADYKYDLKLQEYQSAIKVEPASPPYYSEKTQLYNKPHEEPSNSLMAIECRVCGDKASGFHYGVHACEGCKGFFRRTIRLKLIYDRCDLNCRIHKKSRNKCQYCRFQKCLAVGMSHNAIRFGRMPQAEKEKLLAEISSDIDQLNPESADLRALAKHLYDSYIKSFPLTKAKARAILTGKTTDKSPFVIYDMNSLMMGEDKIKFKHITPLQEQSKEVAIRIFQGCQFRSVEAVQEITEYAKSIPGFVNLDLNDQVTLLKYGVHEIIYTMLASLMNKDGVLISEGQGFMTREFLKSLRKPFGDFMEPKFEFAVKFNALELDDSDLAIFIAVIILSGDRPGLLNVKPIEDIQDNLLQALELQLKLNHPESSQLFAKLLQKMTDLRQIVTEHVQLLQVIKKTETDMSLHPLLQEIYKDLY

CC(C)(C)C1CCC(O)CC1 (stereo unspecified)
-0.1%: max response [8]
inactive: Potency [1] | activation [2] -9.45% | Potency [3] | outcome [5] | outcome [6] | Potency [7] | max response [9] 3.31% | activity change % (negative = inhibition) [10] -2.02% | Potency [11] | max response [12] 2.04% | max response [13] 1.92% | Potency [14] | max response [15] 1.71% | outcome [16]
-7.35%: max response [4]

C[Si](C)(Cl)[Si](C)(C)Cl
-27.8%: max response [8]
-0.475%: max response [17]
inactive: outcome [5] | outcome [6] | Potency [18] | max response [9] -15.7% | activity change % (negative = inhibition) [10] 6.15% | activation [19] -0.723% | max response [20] 1.76% | Potency [11] | max response [12] -9.32% | max response [13] -5.72% | Potency [14] | max response [15] -0.179% | outcome [16]
-22.7%: max response [4]

OCc1cccc(Oc2ccccc2)c1
-14.1%: max response [8]
-8.28%: max response [17]
-2.37%: max response [4]
inactive: outcome [5] | outcome [6] | Potency [18] | Potency [7] | max response [9] 9.52% | activity change % (negative = inhibition) [10] 9.19% | activation [19] 1.11% | max response [20] -0.0897% | Potency [11] | max response [12] 2.09% | max response [13] 2.32% | Potency [14] | max response [15] -3.09% | outcome [16]

CCCCCCc1ccc(N)cc1
65.6%: max response [4]
inactive: activation [2] -7.39% | Potency [3] | outcome [5] | outcome [6] | Potency [7] | max response [9] -10.1% | activity change % (negative = inhibition) [10] 1.93% | activation [19] 2.42% | max response [20] 0.597% | Potency [11] | max response [12] -14.6% | max response [13] -16% | Potency [14] | max response [15] -2.28% | outcome [16]
-5.49%: max response [8]

CC1(C)CC(N)CC(C)(CN)C1 (stereo unspecified)
-12.5%: max response [8]
-18%: max response [4]
inactive: Potency [1] | activation [2] 10.3% | Potency [3] | outcome [5] | Potency [18] | Potency [7] | max response [9] 4.46% | max response [20] -3.48% | Potency [11] | max response [12] -2.66% | max response [13] -2.22% | Potency [14] | max response [15] -2.15% | outcome [16]
-8.73%: max response [17]

CC(C)CCCCCOC(=O)CS
inactive: Potency [1] | activation [2] 5.28% | Potency [3] | outcome [5] | Potency [18] | Potency [7] | max response [9] -5.77% | activity change % (negative = inhibition) [10] -8.58% | activation [19] -0.874% | max response [20] 0.461% | Potency [11] | max response [12] -0.966% | Potency [14] | max response [15] -1.37% | outcome [16]
-2.29%: max response [8]
-0.354%: max response [17]

CCN(Cc1cccc(S(=O)(=O)O)c1)c1ccc(C(=C2C=CC(=[N+](CC)Cc3cccc(S(=O)(=O)[O-])c3)C=C2)c2ccccc2)cc1
inactive: Potency [1] | Potency [7] | max response [9] 8.46% | activity change % (negative = inhibition) [10] -4.54% | activation [19] -1.94% | max response [20] -3.93% | max response [12] -9.88% | max response [13] -13.6% | Potency [14] | max response [15] -0.0295% | outcome [16]
16.5%: max response [8]

C=CC(=O)OCC(C)OCC(C)OCC(C)OC(=O)C=C (stereo unspecified)
41.6%: max response [4]
-20.7%: max response [8]
inactive: Potency [1] | activation [2] -17.2% | Potency [3] | outcome [6] | Potency [18] | Potency [7] | max response [9] 10.6% | activity change % (negative = inhibition) [10] 0.874% | activation [19] -0.0895% | max response [20] -2.39% | Potency [11] | max response [12] -8.01% | max response [13] -1.74% | Potency [14] | max response [15] -2.64% | outcome [16]
-8.39%: max response [17]

CCCCN(CCCC)CCCCCCN(CCCC)CCCC
6.65%: max response [4]
-14.8%: max response [17]
inactive: Potency [1] | outcome [6] | Potency [18] | Potency [7] | activity change % (negative = inhibition) [10] 10% | activation [19] 1.73% | max response [20] -0.567% | Potency [11] | max response [12] -9.43% | max response [13] -21.9% | Potency [14] | max response [15] 4.27% | outcome [16]

C1CCC2(CCCCO2)OC1
51.5%: max response [4]
-20.2%: max response [17]
inactive: Potency [1] | activation [2] -8.41% | Potency [3] | outcome [5] | outcome [6] | Potency [18] | Potency [7] | max response [9] -3.1% | activity change % (negative = inhibition) [10] 7.84% | activation [19] 0.829% | Potency [11] | max response [12] 2.39% | max response [13] 3.07% | Potency [14] | max response [15] -2.06% | outcome [16]
-9.54%: max response [8]

C=C(C)C(=O)OCCN(C)C
inactive: Potency [1] | outcome [6] | Potency [7] | max response [9] 6.15% | activity change % (negative = inhibition) [10] 5.49% | activation [19] 0.477% | max response [20] -0.281% | Potency [11] | max response [12] -4.72% | max response [13] -8.88% | Potency [14] | max response [15] 5.37% | outcome [16]
0.555%: max response [8]
-44.3%: max response [4]

C[Si]1(C)O[Si](C)(C)O[Si](C)(C)O1
-4.52%: max response [17]
-6.48%: max response [8]
-11.7%: max response [4]
inactive: outcome [5] | outcome [6] | Potency [18] | max response [9] 2.26% | activity change % (negative = inhibition) [10] 5.16% | activation [19] 1% | max response [20] 0.478% | Potency [11] | max response [12] -2.26% | max response [13] -1.41% | Potency [14] | max response [15] -5.54% | outcome [16]
